Sampled rows, rich in hits. Any-hit rate of the full collection: about 7.9%.
HCMV antiviral – qHTS Assay for inhibitors of the human cytomegalovirus (HCMV); HFF cells, HCMV-luciferase reporter, 72 h; hits give low values; 410,000 tested, 4.5% active; activity change, negative = inhibition, % at 57.5 µM; in the data active means activity change below about -60%; inconclusive means no clear call, values can overlap the other calls; inactive means above about -39%
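HFF cells seeded 16 h at 37C, treated with compounds, infected with luciferase-reporter HCMV at MOI 1 PFU/cell; luciferase read at 72 h post infection, normalized to buffer-only and Salinomycin controls.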
FMDV inh – High Throughput Screening for Foot and Mouth Disease Virus Antivirals; Potency, µM (highest dose often 57.9 µM), without a hit: top-dose activity change, negative = inhibition, hits mostly inhibitors; 410,000 tested, 1.2% active; FMDV antiviral cell-based qHTS; calls by dose curve; tested in HEK293T cells; further: read-out not given here; potency means the concentration at half of the fitted maximal effect; nearly all actives have a fitted effect of over 45% in size
HCV inh – qHTS Assay for Inhibitors of Hepatitis C Virus (HCV). AID 651820, 2012. Potency, µM (titrated, usually from 41.8 µM), inactives show at the highest dose activity change, negative = inhibition, hits mostly inhibitors. 340,000 tested, 3.4% active. Huh7.5.1 HCVcc-Cre infection, luciferase reporter, 44 h; active means well fitted inhibition curve with a large enough effect; inconclusive means small, poorly fitted or top-dose-only effect, or another doubt; inactive means no such curve, though single readings can be large or run the other way; further: potency means the concentration at half of the fitted maximal effect
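1,000 cells/well; 4 h culture; + compound; + HCVcc-Cre (~0.5 moi); 44 h; luciferase substrate, RT 15 min; read 15 sec.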
MARV entry inh – qHTS for inhibitors of binding or entry into cells for Marburg Virus; Potency, µM (top dose mostly 37.8 µM), without a hit: at the top dose activity change, negative = inhibition, actives largely listed as inhibitors; 300,000 tested, 1.8% active; Marburg virus pseudotyped entry inhibition, cell reporter; AID 540276, 2011; calls by dose curve; tested in HEK293 cells; further: potency means the concentration at half of the fitted maximal effect
LASV entry inh – qHTS for Inhibitors of binding or entry into cells for Lassa Virus | AID 540256, 2011 | Potency, µM (top dose mostly 37.9 µM), for the others: at the top dose activity change, negative = inhibition, usual class: inhibitors | 300,000 tested, 1.2% active | Lassa virus pseudotype entry inhibition, cell reporter; calls by dose curve; tested in HEK293 cells; further: potency means the concentration at half of the fitted maximal effect; nearly all actives have a fitted effect of over 50% in size
Numbers without * were called inactive; ? = inconclusive; / = not tested or not shown; [ ] = remark or other dose. On the % scale 0 is the no-effect control and ±100 the full control effect.

SMILES	HCMV antiviral	FMDV inh	HCV inh	MARV entry inh	LASV entry inh
Cc1ncc2c(c1CNC(=O)CN1CCCC1)CCN(C(=O)c1ccc(F)cc1F)C2	/	1%	/	/	/
Cc1ccccc1Nc1c(-c2ccc(O)cc2)nc2c(C)cccn12	-16	-9%	/	8%[46.1 µM]	-12%[46.1 µM]
COc1ccc([N+](=O)[O-])cc1NC(=S)Nc1ccccc1	44	-24%	4%	5%	9%
Cn1c(-c2ccc(S(=O)(=O)N3CCCC3)cc2)csc1=Nc1ccc(Cl)c(Cl)c1	-62*	0%	/	/	?
CC(C)Nc1nc(-c2ccccn2)nc(-c2ccccc2)c1C#N	-67*	-15%	8%	1%[46.1 µM]	-5%[46.1 µM]
CCOc1ccc(NC(=S)NC(=O)/C=C/c2ccc(Br)cc2)c([N+](=O)[O-])c1	-17	12%	6%	-24%	21µM*
O=C(CN1C(=O)/C(=C/c2ccco2)SC1=S)NC1CCS(=O)(=O)C1 (stereo not given)	4	-5%	5%	/	/
COc1cc(C(=O)NC(=S)Nc2ccc(Cc3ccncc3)cc2)cc(OC)c1OC	-24	-17%	?	/	/
CC(=O)Nc1ccc(Oc2sc(C(=O)c3ccccc3)c(N)c2C#N)cc1	-88*	?	?	?	0.89µM*
CNc1snc(C)c1C(=O)OCC(=O)c1ccc(Cl)cc1	0	?	?	/	/
C=CCc1ccc(OCC(O)CN2CCN(Cc3ccc(Cl)cc3)CC2)c(OC)c1 (stereo not given)	?	-30%	?	8.2µM*	?
O=C(CSc1nnc(Nc2ccccc2F)s1)Nc1cccc(S(=O)(=O)N2CCCCC2)c1	9	?	13µM*	?	?
CC1(C)CC(/C=C/c2ccccc2)=Nc2ccccc2N1	-78*	0%	-19%	/	/
Cc1ccc(-c2csc(C(O)c3cccc(Cl)c3)n2)cc1C (stereo not given)	-8	-10%	/	/	/
O=c1c(Cl)c(N2CCCCC2)cnn1-c1nc2ccccc2[nH]1	-61*	?	-6%	?	?
CCC(=O)Nc1ccc(NC(=S)NC(=O)c2cc3ccccc3o2)cc1	-26	7%	8%	11%	-15%
CN1CC2=Cc3ccccc3OC23Oc2ccccc2C=C3C1	-80*	?	-28%	?	?
Cc1cccc2cc3c(N)c(C(=O)N4CCOCC4)sc3nc12	149	49%	?	?	11µM*
Cc1ccc(N2C(=O)C[C@H](Cn3nc(C)cc3C)C2=O)cc1	/	/	/	-1%	/
CCC(C(=O)N1CCN(Cc2ccc3c(c2)OCO3)CC1)n1nnc2ccccc2c1=O (stereo not given)	-31	-22%	/	/	/
CC1=C(C(=O)Nc2ccc(F)cc2)C(c2ccc(N(C)C)cc2)NC(=O)N1 (stereo not given)	11	-4%	/	6%[46.1 µM]	7%[46.1 µM]
O=C(/C=C/c1ccc(OC(F)F)cc1)Nc1cccc(S(=O)(=O)NC2=NCCCCC2)c1	-69*	?	?	?	10µM*
O=C(NCc1ccccc1Cl)c1cccc(NC(=O)c2ccccc2)c1	?	-1%	?	?	-24%
C=CCn1c(NCCc2ccccc2)nc2c1c(=O)n(C)c(=O)n2C	-82*	25µM*	?	?	?
CC1=CC[C@@H](C)O[C@@]2(C1)C(=O)Nc1ccccc12	/	/	/	-9%[14.2 µM]	/
SMILES	HCMV antiviral	FMDV inh	HCV inh	MARV entry inh	LASV entry inh
CC(=O)NC(c1ccc(N(C)C)cc1)c1cc(Cl)c2cccnc2c1O (stereo not given)	-100*	-24%	/	/	/
C[N+](C)(C)CCOC(=O)CBr	-35	-5%	?	6%	-12%
Cc1ccc(C(=O)N/C(=C/c2ccc(-c3ccc([N+](=O)[O-])cc3)o2)C(=O)NCCCN(C)C)cc1	?	-19%	-79%	4µM*	?
C=CCN(c1ccccc1)S(=O)(=O)c1cccc(C(=O)N2CC(C)CC(C)C2)c1 (stereo not given)	-85*	-14%	7.1µM*	?	?
COC(=O)CC=C[C@@H](C)[C@@H](COc1ccccc1Br)OC	/	/	/	12%[14.2 µM]	/
CCC(C)(C)n1nnnc1C(C(C)C)N(Cc1ccco1)Cc1cc2cc3c(cc2[nH]c1=O)OCO3 (stereo not given)	68	?	22µM*	16µM*	2%
CC(=O)Nc1ccc(NC(=O)c2cc(C3CC3)nc3c2cnn3C(C)C)cc1	-5	-29%	10µM*	2%[46.1 µM]	?
O=C(COC(=O)c1ccccc1-n1cnnn1)c1ccc(F)cc1	-24	5%	?	-18%[46.1 µM]	-26%
CCC(=O)N1CCCc2cc(S(=O)(=O)N3CCN(c4ccccc4F)CC3)ccc21	?	?	13µM*	/	/
COc1ccc(-c2nc3ccccn3c2Cl)cc1	-34	?	?	?	3.5µM*
COc1cccc(Cn2c(=O)ccc3ccccc32)c1	-81*	22%	-1%	/	/
Cc1ccc(C(C)C)c(OCC(O)CN(C)Cc2ccccc2)c1 (stereo not given)	-70*	?	?	?	?
COC(C[C@@H]1O[C@H]1C(=O)[C@@H](C)OCc1ccccc1)OC	14	0%	-2%	/	/
O=C(O)c1[nH]c2ccc([N+](=O)[O-])cc2c1-c1ccccc1	61	-17%	21%	/	/
CC/C(=N\Nc1ccccc1)c1c(O)n(-c2ccccc2)c(=O)[nH]c1=O	17	-30%	-10%	-19%	10µM*
CCCCCCCCCCCCCCCC(=O)NC[C@@H](COP(=O)([O-])OCC[N+](C)(C)C)OCC	/	/	/	6.5µM*	/
COc1ccc(C(NC(=O)C2CCN(CCc3ccccc3)CC2)c2ccccn2)cc1 (stereo not given)	6	-2%	/	/	/
CCCCn1c(SCC(=O)/C(C#N)=C(\C)N)nc2ccccc2c1=O	-73*	-21%	?	17%	?
COc1ccccc1/C=C/C(=O)Nc1cccc(S(=O)(=O)NC2=NCCCCC2)c1	-15	-10%	?	11µM*	?
CCCNC(=O)c1ccc(CN2CCc3ccccc3C2)cc1	20	0%	-19%	-11%	7%
CCOc1ccc(Oc2ccccc2NS(=O)(=O)c2ccc(CCC(=O)O)cc2)cc1	-64*	?	-15%	/	/
Cc1nc2ccccc2nc1OCC(=O)Nc1ccc2ccccc2c1	40	-11%	?	-7%	3%
CN(C(=O)CSc1nc2ccccc2n1Cc1cccc(C(F)(F)F)c1)c1ccccc1	-12	?	/	/	?
COc1cc(C(=O)Nc2cccc(-c3nnc(-c4ccco4)o3)c2)ccc1OC(C)=O	-18	?	?	?	?

From PubChem
